PubChem BioAssay (NCI)
Values joined by “and” are separate entries in the source; they are usually repeats but may differ in a detail not shown here. Identical values can stand only once. Compounds without any hit were thinned out: in the full panel of roughly 79,000, 15% have a hit. The source holds several records for some structures; these can differ, active in one and inactive in another. Active and inactive are the calls of the source. Rule as the data show it: active = growth inhibition above about 70%; inactive = the rest.

Test: NCI Yeast Anticancer Drug Screen. Data for the cln2 rad14 strain (AID 165);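 also: 0% = growth equal to vehicle treated cultures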
Settings: S. cerevisiae cln2 rad14 strain, stronger effect = higher value
Experimental: Growth inhibition of yeast strains with defined genetic alterations is measured as a screen for potential anti-cancer activity. Selected strains with alterations in DNA damage repair or cell cycle control were exposed to compounds and growth inhibition was measured relative to vehicle treated controls. The strain used in this assay is cln2 rad14

[1] = at 5.0 µM (retest, dose inferred, filed as 0.5)
[2] = at 50.0 µM (retest, dose inferred, filed as 5.0)

Row | Structure (SMILES) | growth inhibition [1] | growth inhibition [2] | growth inhibition (at 50.0 µM)
1 | O=C1C(Br)=C(c2ccccc2)O/C1=C/C(=O)c1ccc(Br)cc1 | -13% (inactive) | 12% (inactive) | 29.7% (inactive)
2 | O=C1/C(=C/c2ccccc2)CCCC1CN1CCCCC1 (configuration not stated) | 65% (inactive) | 69% (inactive) | 75.4% (active)
3 | O=c1[nH]c2ccc(Cl)cc2o1 | 46% (inactive) and 2% (inactive) | 53% (inactive) and 43% (inactive) | 23.1% (inactive) and -1.85% (inactive)
4 | Cc1c(C(C)C)cc(OCCO)cc1C(C)C | 40% (inactive) | 1% (inactive) | 86.2% (active)
5 | Cc1cc2cc3cc(C)c(N)cc3nc2cc1N | 34% (inactive) | 98% (active) | 46.8% (inactive)
6 | C[C](C)(C)[Ge]([O][Ge]([c]1ccccc1)[c]1ccccc1)([O][Ge]([c]1ccccc1)[c]1ccccc1)[C](C)(C)C | 26% (inactive) | 82% (active) | 67.8% (inactive)
7 | N#CC(C#N)=NNc1ccc(S(=O)(=O)O)cc1 | 0% (inactive) | 23% (inactive) | 17.9% (inactive)
8 | c1ccc2c(c1)sc1c3cnccc3ccc21 | -39% (inactive) | -26% (inactive) | 33% (inactive)
9 | Nc1n[n+]([O-])c2ccc(Cl)cc2[n+]1[O-] | 19% (inactive) | 93% (active) | 76.7% (active)
10 | CCCC(O)C1CC(C(C)C)CCC1C (configuration not stated) | 4% (inactive) | 44% (inactive) | 92% (active)
11 | O=C1Nc2ccccc2/C1=C/c1ccccc1 | -67% (inactive) and -49% (inactive) | -83% (inactive) and -8% (inactive) | -40.7% (inactive) and 70.8% (active)
12 | COc1ccc(C(=O)Oc2ccccc2Br)cc1 | 0% (inactive) | 16% (inactive) | -16.3% (inactive)
13 | CN(C)CCNc1ccc2ncnc3c2c1C(=O)c1ccccc1-3 | 2% (inactive) | 51% (inactive) | 66.9% (inactive)
14 | C/C=C/SC(=Nc1ccccc1)Nc1ccccc1 | 2% (inactive) | 33% (inactive) | 2.3% (inactive)
